Measured values published in PubChem BioAssay (NCI).
This is part of a sample that, as a whole, favours compounds with a hit. Of some 79,000 tested, about 15% had one in any assay. Values without a mark were called inactive. Activity calls are given as the source filed them. Rule as the data show it: active = growth inhibition above about 70%; inactive = the rest.

Assays:
[1] = NCI Yeast Anticancer Drug Screen. Data for the wt1 strain (AID 149);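 also: 0% = growth of vehicle-treated wt1 cultures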; details: S. cerevisiae wt1 strain (SPY 50644) growth inhibition, active compounds read high
Outline: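 Readout: yeast growth inhibition, normalised to vehicle controls, in the wt1 strain exposed to test compounds.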

[2] = NCI Yeast Anticancer Drug Screen. Data for the rad50EPP+ strain (AID 151);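 also: 0% = growth of vehicle-treated control cultures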; details: S. cerevisiae rad50 mutant strain, active compounds read high
Outline: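 Growth inhibition read against vehicle controls in rad50EPP+ yeast, a strain altered in DNA damage repair, after compound exposure.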

[3] = NCI Yeast Anticancer Drug Screen. Data for the mgt1 strain (AID 153); details: S. cerevisiae mgt1 mutant growth inhibition, active compounds read high
Outline: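 mgt1 yeast grown with test compound; read-out is growth inhibition versus vehicle-treated cultures.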

[4] = NCI Yeast Anticancer Drug Screen. Data for the mec2-1 strain (AID 157); details: S. cerevisiae mec2-1 strain, active compounds read high
Outline: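 Yeast mec2-1 mutant treated with compound. Readout: growth inhibition vs vehicle controls.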

[5] = NCI Yeast Anticancer Drug Screen. Data for the rad14 strain (AID 159);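 also: 0% = growth of vehicle-treated control cultures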; details: S. cerevisiae rad14 strain growth inhibition, active compounds read high
Outline: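 Compound-treated yeast with a defined DNA-repair lesion; growth inhibition normalised to vehicle-treated cultures.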

[6] = NCI Yeast Anticancer Drug Screen. Data for the sgs1 mgt1 strain (AID 161);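 also: 0% = growth of cultures given vehicle only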; details: S. cerevisiae sgs1 mgt1 strain, active compounds read high
Outline: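 Genetically altered yeast, compound exposure, growth inhibition relative to vehicle.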

[7] = NCI Yeast Anticancer Drug Screen. Data for the CLN2oe strain (AID 163);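 also: 0% = growth of vehicle-only control cultures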; details: S. cerevisiae CLN2oe strain, active compounds read high
Outline: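 Read-out: yeast growth inhibition, expressed relative to vehicle-only controls. The strain bears an engineered cell-cycle alteration.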

[8] = NCI Yeast Anticancer Drug Screen. Data for the cln2 rad14 strain (AID 165);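 also: 0% = growth equal to vehicle treated cultures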; details: S. cerevisiae cln2 rad14 strain, active compounds read high
Outline: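 cln2 rad14 yeast strain; compound exposure; growth inhibition read vs vehicle controls.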

[9] = NCI Yeast Anticancer Drug Screen. Data for the bub3 strain (AID 167); details: S. cerevisiae bub3 mutant strain, active compounds read high
Outline: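 Growth of a checkpoint-deficient yeast mutant is measured after compound exposure. Values represent inhibition relative to vehicle.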

[10] = NCI Yeast Anticancer Drug Screen. Data for the wt2 strain (AID 169);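 also: 0% = growth of vehicle-treated yeast cultures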; details: S. cerevisiae wt2 strain growth inhibition, active compounds read high
Outline: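 Read-out: growth inhibition versus vehicle-treated control cultures after compound exposure of the yeast strain.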

[11] = NCI Yeast Anticancer Drug Screen. Data for the mlh1 strain (AID 171);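 also: 0% = growth of vehicle-treated control cultures of the same strain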; details: S. cerevisiae mlh1 strain growth inhibition, active compounds read high
Outline: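 Read-out: growth inhibition versus vehicle controls. Strain: engineered yeast with a defined DNA repair or cell cycle defect, compound-treated.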

[12] = NCI Yeast Anticancer Drug Screen. Data for the sgs1 strain (AID 173);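 also: 0% = growth of vehicle-only control cultures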; details: S. cerevisiae sgs1 mutant, active compounds read high
Outline: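 Read-out: yeast growth inhibition relative to vehicle controls, following compound exposure of a strain with a defined DNA repair/cell cycle alteration.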

[13] = NCI Yeast Anticancer Drug Screen. Data for the mlh1 rad18 strain (AID 175); details: S. cerevisiae mlh1 rad18 strain growth inhibition, active compounds read high
Outline: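 Yeast w/ defined DNA-repair lesions; compound exposure; growth vs vehicle controls → % inhibition.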

[14] = NCI Yeast Anticancer Drug Screen. Data for the rad18 strain (AID 177); details: S. cerevisiae rad18 mutant growth inhibition, active compounds read high
Outline: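 Readout: growth inhibition vs vehicle controls. Cells: genetically altered yeast strain, DNA repair defect.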

[15] = at 5.0 µM (retest, dose inferred, filed as 0.5)
[16] = at 50.0 µM (retest, dose inferred, filed as 5.0)

Structure (SMILES): c1cc(Nc2ccc3c(c2)OCO3)c2cc(C3CCCCC3)ccc2n1
- growth inhibition ([1]; at 1.2 µM): 0%
- growth inhibition ([1]; at 3.7 µM): 0%
- growth inhibition ([1]; at 11.0 µM): -4%
- growth inhibition ([1]; at 33.0 µM): -6%
- growth inhibition ([1]; at 100.0 µM): 34%
- growth inhibition ([2]; at 1.2 µM): 1%
- growth inhibition ([2]; at 3.7 µM): -2%
- growth inhibition ([2]; at 11.0 µM): -2%
- growth inhibition ([2]; at 33.0 µM): -3%
- growth inhibition ([2]; at 100.0 µM): 23%
- growth inhibition ([3]; at 1.2 µM): -2%
- growth inhibition ([3]; at 3.7 µM): -4%
- growth inhibition ([3]; at 11.0 µM): -3%
- growth inhibition ([3]; at 33.0 µM): -6%
- growth inhibition ([3]; at 100.0 µM): 85% (active)
- growth inhibition ([4]; at 1.2 µM): -3%
- growth inhibition ([4]; at 3.7 µM): -2%
- growth inhibition [4, 15]: -8%
- growth inhibition ([4]; at 11.0 µM): -4%
- growth inhibition ([4]; at 33.0 µM): -2%
- growth inhibition [4, 16]: 23%
- growth inhibition ([4]; at 50.0 µM): 99.5% (active)
- growth inhibition ([4]; at 100.0 µM): 72% (active)
- growth inhibition ([5]; at 1.2 µM): 5%
- growth inhibition ([5]; at 3.7 µM): 5%
- growth inhibition ([5]; at 11.0 µM): 7%
- growth inhibition ([5]; at 33.0 µM): 15%
- growth inhibition ([5]; at 100.0 µM): 78% (active)
- growth inhibition [6, 15]: 0%
- growth inhibition [6, 16]: 46%
- growth inhibition ([6]; at 50.0 µM): 99.2% (active)
- growth inhibition ([7]; at 1.2 µM): 1%
- growth inhibition ([7]; at 3.7 µM): 3%
- growth inhibition ([7]; at 11.0 µM): -1%
- growth inhibition ([7]; at 33.0 µM): 4%
- growth inhibition ([7]; at 100.0 µM): 52%
- growth inhibition [8, 15]: 40%
- growth inhibition [8, 16]: 46%
- growth inhibition ([8]; at 50.0 µM): 98.7% (active)
- growth inhibition ([9]; at 1.2 µM): -1%
- growth inhibition ([9]; at 3.7 µM): -3%
- growth inhibition [9, 15]: 10%
- growth inhibition ([9]; at 11.0 µM): -2%
- growth inhibition ([9]; at 33.0 µM): 8%
- growth inhibition [9, 16]: 98% (active)
- growth inhibition ([9]; at 50.0 µM): 98.6% (active)
- growth inhibition ([9]; at 100.0 µM): 74% (active)
- growth inhibition ([10]; at 1.2 µM): 0%
- growth inhibition ([10]; at 3.7 µM): -1%
- growth inhibition ([10]; at 11.0 µM): -2%
- growth inhibition ([10]; at 33.0 µM): 0%
- growth inhibition ([10]; at 100.0 µM): 81% (active)
- growth inhibition ([11]; at 1.2 µM): -1%
- growth inhibition ([11]; at 3.7 µM): -1%
- growth inhibition ([11]; at 11.0 µM): -2%
- growth inhibition ([11]; at 33.0 µM): 2%
- growth inhibition ([11]; at 100.0 µM): 82% (active)
- growth inhibition ([12]; at 1.2 µM): -1%
- growth inhibition ([12]; at 3.7 µM): -2%
- growth inhibition ([12]; at 11.0 µM): -7%
- growth inhibition ([12]; at 33.0 µM): 5%
- growth inhibition ([12]; at 100.0 µM): 86% (active)
- growth inhibition [13, 15]: 7%
- growth inhibition [13, 16]: 73% (active)
- growth inhibition ([13]; at 50.0 µM): 99.5% (active)
- growth inhibition ([14]; at 1.2 µM): -3%
- growth inhibition ([14]; at 3.7 µM): -7%
- growth inhibition ([14]; at 11.0 µM): -14%
- growth inhibition ([14]; at 33.0 µM): -16%
- growth inhibition ([14]; at 100.0 µM): 85% (active)
